Compounds with a hit are over-represented: about 1.2% of the library has one in this group of screens.
Avidin fluor: compound fluoresces at 488/530 nm on avidin beads | compound fluorescence 488/530 nm, flow cytometry; hits give high values | fluorescence (KMESF) at 10 µM | 220,000 compounds, 0.38% hits | AID 1775; in the data active = fluorescence above about 47
GSH fluor: GSH bead compound fluorescence profile; GSH beads flow cytometry, compound fluorescence 488/530 nm; hits give high values; fluorescence (KMESF) at 10 µM; 190,000 compounds, 0.25% hits; in the data active = fluorescence above about 89;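 also: glutathione beads carrying GST-tagged Bcl family fusion proteins plus one bare bead set; values are compound well signal with DMSO vehicle wells as background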
RGS4-Gao reg: modulates binding of RGS4 to human Galphao; P09471; Multiplexed bead flow cytometry; actives lie on both sides; binding response (% of control), % at 10 µM; 220,000 compounds, 0.33% hits; in the data active = binding response below about 49% or above about 150%; inactive = in between;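 also: fluorescent Galphao activated with aluminum fluoride binding bead-coupled RGS4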
Target sequence (P09471 whole entry, looked up): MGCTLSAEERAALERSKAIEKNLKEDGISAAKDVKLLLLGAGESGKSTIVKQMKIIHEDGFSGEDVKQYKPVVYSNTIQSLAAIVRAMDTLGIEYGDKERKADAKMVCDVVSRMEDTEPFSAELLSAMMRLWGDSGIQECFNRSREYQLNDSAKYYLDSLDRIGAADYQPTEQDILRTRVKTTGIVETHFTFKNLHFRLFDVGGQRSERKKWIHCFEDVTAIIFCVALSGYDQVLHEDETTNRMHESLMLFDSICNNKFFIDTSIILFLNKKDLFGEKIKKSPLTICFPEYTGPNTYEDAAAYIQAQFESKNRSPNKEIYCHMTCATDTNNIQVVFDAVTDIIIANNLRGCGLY
RGS7-Gao: regulators of human RGS7-Galphao interaction; binding response (% of control), % at 10 µM; AID 1439; P09471; 220,000 compounds, 0.35% hits; Multiplexed bead flow cytometry, RGS7-Galphao binding; actives lie on both sides; in the data active = binding response below about 49% or above about 150%; inconclusive = no clear call, values can overlap the other calls; inactive = in between;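 also: fluorescent Galphao held in activated GDP-AlF4 state binding bead-coupled RGS7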
RGS16-Gao: RGS16-Galphao interaction regulator (human) | bead-based flow cytometry RGS16-Galphao binding, fluorescence; actives lie on both sides | binding response (% of control), % at 10 µM | 220,000 compounds, 0.38% hits; call rule not given here;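 also: Galphao activated by GDP with aluminum fluoride before binding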
Target sequence (O15492 whole entry, looked up): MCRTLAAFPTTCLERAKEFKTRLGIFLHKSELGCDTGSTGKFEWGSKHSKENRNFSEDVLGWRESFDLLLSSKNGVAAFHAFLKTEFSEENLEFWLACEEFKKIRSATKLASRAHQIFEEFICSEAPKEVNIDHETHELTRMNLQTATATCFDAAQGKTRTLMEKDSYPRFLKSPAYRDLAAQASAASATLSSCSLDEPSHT
Target sequence (P09471 whole entry, looked up): as the sequence (P09471 whole entry, looked up) above
RGS8-Gao: modulates binding of RGS8 to human Galphao. P09471. response (percent of control binding), % at 10 µM. AID 1423. multiplexed bead flow cytometry; actives lie on both sides. 220,000 compounds, 0.34% hits; in the data active = response below about 60% or above about 140%; inactive = in between;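 also: Galphao activated as the GDP aluminium fluoride complex binding bead-coupled RGS8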
* hit, by the source's call.

How did O=C(CSc1n[nH]c(=O)[nH]c1=O)N/N=C/c1ccccc1 do in these assays?
Avidin fluor: 10; GSH fluor: 215*; RGS4-Gao reg: 92.7; RGS7-Gao: 93.5; RGS16-Gao: 130.6; RGS8-Gao: 109.4

Results for Cc1cccc(N(CC(=O)N/N=C/c2cc([N+](=O)[O-])ccc2Cl)S(C)(=O)=O)c1C ?
Avidin fluor: 49*; GSH fluor: 8; RGS4-Gao reg: 102.5; RGS7-Gao: 105.1; RGS16-Gao: 99.7; RGS8-Gao: 99.8

What do the screens show for `CCOC(=O)c1sc(NC(=S)NC(=O)C2CCCC2)cc1C`?
Avidin fluor: 49*; GSH fluor: 12; RGS4-Gao reg: 105.6; RGS7-Gao: 139.1; RGS16-Gao: 103.6; RGS8-Gao: 103.0

Results for COc1cc(NC(=S)NC(=O)c2cc(C)cc(C)c2)ccc1NC(=O)c1cccs1 ?
Avidin fluor: 7; GSH fluor: 104*; RGS4-Gao reg: 101.6; RGS7-Gao: 101.5; RGS16-Gao: 109.2; RGS8-Gao: 105.0

How did C=CCOc1cccc(/C=N/NC(=O)CN(c2cc(Cl)ccc2OC)S(=O)(=O)c2ccc(C)c([N+](=O)[O-])c2)c1 do in these assays?
Avidin fluor: 34; GSH fluor: 196*; RGS4-Gao reg: 116.7; RGS7-Gao: 120.5; RGS16-Gao: 121.9; RGS8-Gao: 98.2

How did N#C/C(C(=O)c1ccccc1)=C1/CCCN1 do in these assays?
Avidin fluor: 48*; GSH fluor: 31; RGS4-Gao reg: 103.9; RGS7-Gao: 110.0; RGS16-Gao: 105.7; RGS8-Gao: 100.4

Results for O=C1Nc2ccccc2N(O)N1c1ccc(S(=O)(=O)Nc2ccccn2)cc1 ?
Avidin fluor: 64*; GSH fluor: 32; RGS4-Gao reg: 114.6; RGS7-Gao: 128.1; RGS16-Gao: 118.6; RGS8-Gao: 113.0

How did O=C(CN1CCOCC1)Nc1ccccc1-c1ccccc1 do in these assays?
Avidin fluor: 5; GSH fluor: 20; RGS4-Gao reg: 87.6; RGS7-Gao: 87.4; RGS16-Gao: 86.3; RGS8-Gao: 91.0

How did C=C(C)c1cccc(C(C)(C)NC(=O)NCCCn2ccnc2)c1 do in these assays?
Avidin fluor: 50*; GSH fluor: 25; RGS4-Gao reg: 101.5; RGS7-Gao: 102.7; RGS16-Gao: 100.2; RGS8-Gao: 100.9

Results for COc1ccc(Cl)cc1-c1nc(SCC(=O)NC2CC2)n[nH]1 ?
Avidin fluor: 16; GSH fluor: 11; RGS4-Gao reg: 99.6; RGS7-Gao: inconclusive; RGS16-Gao: 104.0; RGS8-Gao: 103.0

How did Cc1c(NC(=O)COC(=O)c2ccccc2Cl)c(=O)n(-c2ccccc2)n1C do in these assays?
Avidin fluor: 10; GSH fluor: 17; RGS4-Gao reg: 96.8; RGS7-Gao: 99.9; RGS16-Gao: 104.1; RGS8-Gao: 105.1

How did CC(C)C(OC(=O)c1cc2sccc2n1C)C(=O)NCC1CCCO1 (configuration not stated) do in these assays?
Avidin fluor: 7; GSH fluor: 254*; RGS4-Gao reg: 113.7; RGS7-Gao: 114.9; RGS16-Gao: 155.1; RGS8-Gao: 118.4

How did O=C(c1ccco1)N1CCN(C(c2ccc(F)cc2)c2nnnn2Cc2cccs2)CC1 (configuration not stated) do in these assays?
Avidin fluor: 7; GSH fluor: 260*; RGS4-Gao reg: 106.5; RGS7-Gao: 100.9; RGS16-Gao: 126.7; RGS8-Gao: 110.6

What do the screens show for `COc1cccc(/C=N/n2c(N)c(S(=O)(=O)c3cccs3)c3nc4ccccc4nc32)c1`?
Avidin fluor: 7; GSH fluor: 53; RGS4-Gao reg: 99.9; RGS7-Gao: 101.1; RGS16-Gao: 99.8; RGS8-Gao: 101.1

Results for Cc1ccc(C2=NN(CC(=O)NCc3cccs3)C(=O)CC2)cc1 ?
Avidin fluor: 26; GSH fluor: 12; RGS4-Gao reg: 101.3; RGS7-Gao: 101.8; RGS16-Gao: 116.7; RGS8-Gao: 106.2

How did COc1cccc(COCC(O)Cn2cnc3cc(C)c(C)cc32)c1 (configuration not stated) do in these assays?
Avidin fluor: 6; GSH fluor: 10; RGS4-Gao reg: 99.7; RGS7-Gao: 97.1; RGS16-Gao: 100.5; RGS8-Gao: 100.0

What do the screens show for `Cc1cccc2sc(NC(=O)C3CCCO3)nc12` (configuration not stated)?
Avidin fluor: 33; GSH fluor: 25; RGS4-Gao reg: 100.5; RGS7-Gao: 98.6; RGS16-Gao: 105.2; RGS8-Gao: 102.3

How did Cc1nc2ccc(NC(=O)Cc3ccccc3F)cc2s1 do in these assays?
Avidin fluor: 53*; GSH fluor: 17; RGS4-Gao reg: 114.6; RGS7-Gao: inconclusive; RGS16-Gao: 102.5; RGS8-Gao: 102.7

How did NCCCC(=O)O do in these assays?
Avidin fluor: 7; GSH fluor: 20; RGS4-Gao reg: 103.1; RGS7-Gao: 102.7; RGS16-Gao: 116.0; RGS8-Gao: 104.6

How did CCN(CC)S(=O)(=O)c1ccc(Cl)c(NC(=O)COC(=O)c2ccc([N+](=O)[O-])o2)c1 do in these assays?
Avidin fluor: 8; RGS4-Gao reg: 81.2; RGS7-Gao: inconclusive; RGS16-Gao: 84.4; RGS8-Gao: 92.6

How did C=CCN1C(=O)S/C(=C\c2ccc3c(c2)n(C)c(=O)n3C)C1=O do in these assays?
Avidin fluor: 1; GSH fluor: 10; RGS4-Gao reg: 97.0; RGS7-Gao: 97.2; RGS16-Gao: 52.3; RGS8-Gao: 87.3

How did CC(=O)Oc1ccc2oc3c(c2c1)C(=O)CCC3 do in these assays?
Avidin fluor: 8; GSH fluor: 260*; RGS4-Gao reg: 98.2; RGS7-Gao: 98.8; RGS16-Gao: 96.2; RGS8-Gao: 99.9

Results for CC(=O)NC1CC(C)(C)N(OC(C)=O)C(C)(C)C1 ?
Avidin fluor: 53*; GSH fluor: 36; RGS4-Gao reg: 110.8; RGS7-Gao: 133.2; RGS16-Gao: 113.5; RGS8-Gao: 104.7

Results for O=C(NCc1ccco1)/C(=C/c1cccnc1)NC(=O)c1ccco1 ?
Avidin fluor: -2; GSH fluor: 24; RGS4-Gao reg: 21.0*; RGS7-Gao: 14.1*; RGS16-Gao: 1.6*; RGS8-Gao: 12.5*

How did COCCn1nnnc1CN1C2CCCC1CC(NC(C)=O)C2 (configuration not stated) do in these assays?
Avidin fluor: 36; GSH fluor: 28; RGS4-Gao reg: 99.2; RGS7-Gao: 100.3; RGS16-Gao: 99.8; RGS8-Gao: 99.4

How did CCc1nn(CC(=O)Nc2ccc(Br)c(C)c2)c(=N)s1 do in these assays?
Avidin fluor: 12; GSH fluor: 13; RGS4-Gao reg: 100.4; RGS7-Gao: 100.7; RGS16-Gao: 98.3; RGS8-Gao: 98.2

How did CCOC(=O)C1=C(C)N=C2SC(C(=O)OC)=CC(=O)N2C1c1ccc(OC)cc1 (configuration not stated) do in these assays?
Avidin fluor: 11; GSH fluor: 20; RGS4-Gao reg: 99.3; RGS7-Gao: 97.7; RGS16-Gao: 100.0; RGS8-Gao: 100.9

Source: PubChem BioAssay (NMMLSC)
